# ClpP mod: qHTS Assay for Activators of ClpP; ATP-dependent Clp protease proteolytic subunit (Bacillus subtilis (strain 168)), P80244; purified B. subtilis ClpP, FRET peptide cleavage, 20 min; Potency, µM (doses to about 57.5 µM); hit rate 1.9% among 340,000; AID 651965, 2013; active = well fitted falling curve with a large enough effect; inconclusive = small, poorly fitted or top-dose-only effect; inactive = no such curve, though single readings can be large or run the other way; note: the source files actives as falling curves though it sought activators and does not explain the sign; nearly all actives have a fitted effect of over 65% in size
# Target sequence (P80244 whole entry, looked up): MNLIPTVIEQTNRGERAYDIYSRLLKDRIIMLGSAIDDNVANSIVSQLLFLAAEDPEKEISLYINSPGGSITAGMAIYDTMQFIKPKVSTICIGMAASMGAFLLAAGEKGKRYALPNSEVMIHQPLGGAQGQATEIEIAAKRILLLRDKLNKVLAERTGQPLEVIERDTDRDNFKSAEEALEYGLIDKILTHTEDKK
#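 FRET quenching reversal measured ClpP activation: 10 microg/mL B. subtilis ClpP at pH 8 with the FRET-FV decapeptide, read at 430 nm after 320 nm excitation. The 20-min minus 0-min signal was scaled between DMSO/no-enzyme wells and ADEP (5.8 microM final).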
# DT40 TDP1 no CPT: qHTS for Inhibitors of human tyrosyl-DNA phosphodiesterase 1 (TDP1): qHTS in cells in absence of CPT | DT40 Tdp1-/- hTDP1 cells, no CPT, ATP luminescence, 48 h | Potency, µM (top dose mostly 46.2 µM), usual class: inhibitors | hit rate 15% among 420,000; note: nearly all actives have a fitted effect of over 55% in size
#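 Chicken DT40 Tdp1-/- cells complemented with human TDP1, screened without camptothecin (DMSO vehicle only), 400 cells/well. Compounds pin-transferred, cells incubated at 37 °C for at least 48 hr. Growth read as ATP-dependent luminescence (CellTiter-Glo, 30 min at RT).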
# TDP1 inh: TDP1 (human) enzyme inhibition. Q9NUW8. recombinant TDP1, AlphaScreen DNA substrate cleavage. Potency, µM (series often up to 130 µM), actives largely listed as inhibitors. hit rate 0.28% among 350,000; note: nearly all actives have a fitted effect of over 40% in size
#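 Enzyme-compound mixtures sat 15 min at room temperature, followed by a 5 min reaction with 15 nM final substrate and 10 min with AlphaScreen beads. Recombinant human Tdp1 was used at 1 nM final.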
# DT40 TDP1 CPT: DT40-hTDP1 cell growth loss with CPT; hit rate 12% among 420,000; chicken DT40 Tdp1-/-;hTDP1 cells + 20 nM CPT, ATP luminescence, 48 h; Potency, µM (titrated, usually from 46.2 µM), usual class: inhibitors; AID 686979; note: nearly all actives have a fitted effect of over 55% in size
#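 Cell growth measured by CellTiter-Glo luminescence after a minimum 48 h, 37 C compound exposure with 20 nM CPT in Tdp1-knockout DT40 cells stably expressing hTDP1, seeded 400/well; qHTS titration format.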
# Hits are given with their value; - = inactive; ? = inconclusive; . = not tested or not shown; [ ] = remark or other dose. Rows were chosen to be rich in hits. Some 17% of all compounds tested hit in one or more screens of this group. Unless noted, calls come from the whole dose curve; as a rule, active = well fitted curve in the direction sought with a large enough effect; inconclusive = small, poorly fitted or top-dose-only effect, or another doubt; inactive = no such curve, though single readings can be large; an effect the other way counts as inactive or inconclusive.
SMILES,ClpP mod,DT40 TDP1 no CPT,TDP1 inh,DT40 TDP1 CPT
Cc1nc2cc(F)ccc2n1C1CCN(C(=O)c2ccc(F)cc2F)CC1,.,?,-,?
CN(CC(=O)Nc1cccc(F)c1)CC(=O)Nc1ccccc1Oc1ccccc1,-,?,.,?
O=C(Nc1cccc(Cl)c1)OC1CCCCc2cccnc21 (stereo not drawn),.,?,-,13µM
COc1ccc2nc(/C=N/NC(=O)[C@H](CCSC)NC(=O)OC(C)(C)C)ccc2c1,8.9µM,-,-,-
Cc1ccc(NCN2C(=O)C(=O)c3ccccc32)nc1,-,1.3µM,-,2.3µM
C/C=C\C=C/C(=O)Nc1cccc(C2=NOC3(C2)C[C@@H](C(N)=O)N(C(=O)/C=C/C=C\C)C3)c1 (stereo partly drawn),-,-,20µM,?
Cc1noc(C)c1C(=O)N1CCC2(CCCN(c3ccncc3)C2)CC1,.,-,.,-
COc1ccc(CC(=O)NCc2cccs2)cc1,-,15µM,-,23µM
COc1cc(/C=C(\C#N)C(=O)Nc2ccc(C(=O)O)cc2)ccc1OC(=O)c1cccc(F)c1,.,-,50µM,-
COc1ccccc1NC(=O)CSc1nncs1,-,-,-,-
CSc1ccc(C(=O)C2CCCN(S(=O)(=O)c3c(C)noc3C)C2)cc1 (stereo not drawn),-,?,-,?
COc1ccc(CN(C)CC(=O)Nc2cccc(S(=O)(=O)N3CCCC3)c2)cc1F,-,18.4µM,-,?
NC(=O)c1ccc(NC(=O)COC(=O)c2c3c(nc4ccccc24)/C(=C\c2cccs2)CCC3)cc1,-,21µM,-,?
C/C=C\C=C\C(=O)N1CC2(CC(c3cccc(NC(=O)CC(c4ccccc4)c4ccccc4)c3)=NO2)C[C@H]1C(N)=O (stereo partly drawn),-,18µM,-,?
CC(C)Cc1ccc(-c2cc3nc(NCCc4ccc(S(N)(=O)=O)cc4)ccn3n2)cc1,-,12µM,.,23µM
CC(CCc1ccc(O)cc1)NCC(O)c1ccc(O)cc1 (stereo not drawn),.,-,-,-
C=CCn1c(SCC(=O)N2CCN(c3ccccc3)CC2)nc2c([nH]c3ccccc32)c1=O,-,12µM,.,16µM
Cc1c(-c2ccccc2)n(-c2ccc(Cl)cc2)c2nc3c(c(=O)n(C)c(=O)n3C)n12,-,-,-,-
Cc1ccc(C(=O)N2CCN(Cc3ccccc3)CC2)o1,-,-,-,-
CC1(C)CCC[C@@](C)([C@H]2CC[C@]3(C)[C@@H]2[C@H](O)C[C@@H]2[C@@]4(C)CC[C@H](O)C(C)(C)[C@@H]4CC[C@]23C)O1,.,.,-,.
Cc1ccc(C)c(Oc2ncnc(N)c2[N+](=O)[O-])c1,-,-,-,-
CCc1nc2c(OCC3CCCCC3)cccn2c1N(C)C(=O)c1ccc(C)cc1,-,15µM,.,21µM
Cc1ccc(-n2nnc(-c3nsc(NC(=O)c4ccccc4)n3)c2C)cc1,-,?,-,?
COc1ccc(S(=O)(=O)Nc2ccc(-c3ccc4nncn4n3)cc2)c(OC)c1,-,10µM,-,9.2µM
CO[C@@H]1CN(C)C(=O)c2cc(NC(=O)NC3CCCCC3)ccc2OC[C@@H](C)N(CCc2ccccc2)C[C@H]1C,-,16.4µM,.,23.1µM
SMILES,ClpP mod,DT40 TDP1 no CPT,TDP1 inh,DT40 TDP1 CPT
Cc1cc2nc(-c3ccc(NC(=O)c4ccccc4F)cc3)oc2cc1C,-,8.2µM,-[12.3 µM],?
CCOC(=O)c1cnc2c(ccc3ccccc32)c1Nc1ccccc1OCC,-,-,-[12.3 µM],-
Cc1ccc(C(=O)N2N=C(CC(C)C)CC2(O)C(F)(F)F)o1 (stereo not drawn),.,-,-,-
COc1ccc(NC(=O)/C(C#N)=C/c2ccc(Sc3nncn3C)c([N+](=O)[O-])c2)cc1,.,26µM,-,16µM
CCNc1ncc2nc(-c3cccc(C#N)c3)c(=O)n(CCC#N)c2n1,.,-,.,-
COc1ccc(Cl)cc1NC(=O)CN(C)C(=O)Cc1ccc(-c2ccccc2)cc1,-,-,-,-
CCCCC[C@H](O)/C=C/[C@@H]1[C@H]2C/C(=C/CCCC(=O)O)C[C@H]2C[C@H]1O,.,-,-,-
CCn1c(NCCO)nc2c(c1=O)C(C)(CC)Cc1ccccc1-2 (stereo not drawn),-,16.4µM,-,?
CC(CC(=O)Nc1ccc2c(c1)OCCO2)c1ccccc1 (stereo not drawn),-,-,-,?

# Screens from PubChem.
